# Measurements taken from PubChem BioAssay (Tox21).
# Several values for one entry are separate records, joined by “and”; a condition that tells them apart may be missing. Equal entries are not always repeated. Inconclusive results are not listed. Entries that show only a call come without a potency. More than one record can exist for a structure, and the calls need not agree. Activity calls are given as the source filed them. Unless noted, calls come from the whole dose curve; as a rule, active = well fitted curve in the direction sought with a large enough effect in the repeat runs; inconclusive = weak or mixed curves; inactive = no such curve, though single readings can be large; an effect the other way counts as inactive or inconclusive.
# Key:
# [1] = qHTS assay for small molecules that induce genotoxicity in human embryonic kidney cells expressing luciferase-tagged ATAD5 (AID 651632); note: nearly all actives have a fitted effect of over 15% in size; note: potency is the fitted concentration of half-maximal effect
# Outline: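 DMSO vehicle served as the control. HEK293T reporter cells, 16 hr at 37C, then 30 min Amplite at room temperature; ATAD5 induction is measured as luciferase activity.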
# [2] = qHTS assay for small molecule agonists of the p53 signaling pathway - cell viability (AID 651633; calls by dose curve; note: nearly all actives have a fitted effect of over 30% in size; note: potency is the fitted concentration of half-maximal effect)
# Outline: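 p53RE-bla cells were treated with compound for 16 hours at 37 C. Cytotoxicity was then measured as CellTiter-Glo luminescence after 30 min at room temperature.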
# [3] = qHTS assay for small molecules that induce genotoxicity in human embryonic kidney cells expressing luciferase-tagged ATAD5 - cell viability (AID 651634; calls by dose curve; note: nearly all actives have a fitted effect of over 25% in size; note: potency is the fitted concentration of half-maximal effect)
# Outline: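 Here HEK293T cells with the ATAD5 luciferase reporter are incubated with test compounds for 15.5 hr, and cytotoxicity is then gauged by measuring protease activity in live cells using fluorescence.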
# [4] = qHTS assay for small molecule disruptors of the mitochondrial membrane potential - cell viability (AID 720634; calls by dose curve;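 note: human HepG2 liver cancer cells; series mostly up to about 83 µM; nearly all actives have a fitted effect of over 20% in size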)
# Outline: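 Viability of HepG2 cells is scored from ATP content by luminescence; cells are exposed to compound for 1 hr at 37 C and 5% CO2, then dosed with m-MPI dye before the CellTiter-Glo reagent.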
# [5] = qHTS assay for small molecule disruptors of the mitochondrial membrane potential (AID 720635); note: potency is the fitted concentration of half-maximal effect
# Outline: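 HepG2 cells exposed to compound 1 hr at 37C, then Mito-MPS dye 30 min. Ratio read of aggregate (540/590 nm) versus monomer (490/535 nm) fluorescence.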
# [6] = qHTS assay to test for compound auto fluorescence at 590 nm (red) in HepG2 cells (AID 720674)
# Outline: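 Seeding: 2,000 HepG2 cells/well, MEM/10% FBS, overnight 37 C. Dosing: compound vs DMSO. Incubation: 1 hr, 37 C, 5% CO2. Read: fluorescence 540 ex/590 em, Rose Bengal sodium as red reference.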
# [7] = qHTS assay to test for compound auto fluorescence at 535 nm (green) in HepG2 cells (AID 720675); note: potency is the fitted concentration of half-maximal effect
# [8] = qHTS assay to test for compound auto fluorescence at 460 nm (blue) in HEK293 cells (AID 720678)
# Outline: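 Intrinsic compound fluorescence is recorded in live HEK293 cultures after overnight incubation at 37C, 5% CO2, using excitation 405 nm and emission 460 nm. Values are referenced to triamterene.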
# [9] = qHTS assay to test for compound auto fluorescence at 590 nm (red) in HEK293 cells (AID 720679)
# Outline: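 Red autofluorescence, HEK293 cells: 2,000 cells/well; attach 4-5 hr 37C; add 23 nL cpd or DMSO; incubate o/n 37C 5% CO2; read Ex540/Em590; Rose Bengal sodium reference.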
# [10] = qHTS assay to test for compound auto fluorescence at 535 nm (green) in HEK293 cells (AID 720680); note: potency is the fitted concentration of half-maximal effect
# [11] = qHTS assay to test for compound auto fluorescence at 460 nm (blue) in HEK293 cell free culture (AID 720681)
# Outline: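 Compounds were added to cell-free DMEM with 10% FBS and fluorescence read directly. The blue channel used 405 nm excitation and 460 nm emission, with triamterene as the reference fluorophore.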
# [12] = qHTS assay to test for compound auto fluorescence at 535 nm (green) in HEK293 cell free culture (AID 720682); note: potency is the fitted concentration of half-maximal effect
# Outline: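 No cells present: wells hold DMEM supplemented with 10% FBS, into which compound or vehicle is pinned. Green emission is then recorded (485 nm excitation, 535 nm emission) and scaled to fluorescein.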
# [13] = qHTS assay to test for compound auto fluorescence at 590 nm (red) in HepG2 cell free culture (AID 720684)
# Outline: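 Auto fluorescence equivalency versus Rose Bengal sodium, red channel Ex/Em 540/590 nm; compounds in cell-free MEM/10% FBS; DMSO vehicle control.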
# [14] = qHTS assay to test for compound auto fluorescence at 460 nm (blue) in HepG2 cell free culture (AID 720685)
# Outline: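 Cell-free plates of MEM plus 10% FBS received 23 nL compound or DMSO vehicle; blue-channel (405/460 nm) intensity scored against triamterene as reference fluorophore.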
# [15] = qHTS assay to test for compound auto fluorescence at 535 nm (green) in HepG2 cell free culture (AID 720686); note: potency is the fitted concentration of half-maximal effect
# [16] = qHTS assay to test for compound auto fluorescence at 460 nm (blue) in HepG2 cells (AID 720687)
# Outline: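 HepG2 cells in MEM with 10% FBS, attached overnight at 37 C, were exposed to compound or DMSO for 1 hr at 37 C, 5% CO2. Blue fluorescence was read at 405/460 nm, with triamterene as reference fluorophore.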
# [17] = biological target: Glucocorticoid receptor (Homo sapiens) (UniProt P04150); experiment: qHTS assay to identify small molecule antagonists of the glucocorticoid receptor (GR) signaling pathway (AID 720692; active = well fitted inhibition curve with a large enough effect in the signal ratio in the repeat runs, not every such curve was filed as active; the % refers to the signal ratio; note: potency is the fitted concentration of half-maximal effect)
# Sequence of Glucocorticoid receptor (Homo sapiens) (P04150 whole entry, looked up): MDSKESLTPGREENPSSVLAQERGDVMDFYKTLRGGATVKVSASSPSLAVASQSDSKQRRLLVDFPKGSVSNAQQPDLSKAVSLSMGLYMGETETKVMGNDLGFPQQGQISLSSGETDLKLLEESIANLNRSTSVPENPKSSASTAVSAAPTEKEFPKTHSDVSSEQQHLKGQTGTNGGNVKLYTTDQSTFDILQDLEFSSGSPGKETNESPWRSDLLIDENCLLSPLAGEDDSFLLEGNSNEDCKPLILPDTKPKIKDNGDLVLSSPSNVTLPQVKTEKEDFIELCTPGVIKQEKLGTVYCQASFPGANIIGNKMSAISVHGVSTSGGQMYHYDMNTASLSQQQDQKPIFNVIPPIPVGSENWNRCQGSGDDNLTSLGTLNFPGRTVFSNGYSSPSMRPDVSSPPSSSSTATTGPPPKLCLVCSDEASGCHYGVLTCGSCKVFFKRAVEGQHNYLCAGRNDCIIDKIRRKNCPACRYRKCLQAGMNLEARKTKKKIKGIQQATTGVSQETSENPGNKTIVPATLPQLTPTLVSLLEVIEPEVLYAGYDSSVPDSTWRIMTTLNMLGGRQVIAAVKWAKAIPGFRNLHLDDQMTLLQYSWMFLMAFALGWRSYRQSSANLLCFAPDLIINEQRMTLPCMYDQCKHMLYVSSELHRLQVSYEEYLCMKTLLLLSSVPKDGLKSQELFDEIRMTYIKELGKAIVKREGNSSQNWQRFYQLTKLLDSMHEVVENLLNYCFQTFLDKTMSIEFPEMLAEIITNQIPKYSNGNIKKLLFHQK
# Outline: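 In a 1536-well cell format, compounds were added 4 h after seeding GR-bla HeLa cells, together with dexamethasone at 5 nM final; reporter activity was measured by FRET-substrate fluorescence following 18 h at 37 C.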
# [18] = qHTS assay to test for compound auto fluorescence at 590 nm (red) in HEK293 cell free culture (AID 720683)
# Outline: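 Cell-free wells of DMEM with 10% FBS received compound, and intrinsic fluorescence was read at excitation/emission 540/590 nm. Values expressed as equivalence to Rose Bengal sodium.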
# [19] = biological target: Glucocorticoid receptor (Homo sapiens) (UniProt P04150); experiment: qHTS assay to identify small molecule agonists of the glucocorticoid receptor (GR) signaling pathway (AID 720691; active = well fitted activation curve with a large enough effect in the signal ratio in the repeat runs, not every such curve was filed as active; the % refers to the signal ratio)
# Outline: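 Compounds in DMSO, alongside positive controls, were added to GR-bla HeLa reporter cells and incubated 18 h at 37 C; GRE-driven beta-lactamase was detected by fluorescence after 2 h with FRET substrate at room temperature.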
# Tags give direction and shape of the fitted curve or compound fluorescence and quenching.
Compound,Potency [1],Potency [2],Potency [3],Potency [4],Potency [5],Potency [6],Potency [7],Potency [8],Potency [9],Potency [10],Potency [11],Potency [12],Potency [13],Potency [14],Potency [15],Potency [16],Potency [17],Potency [18],Potency [19]
CC1(C)[C@@H](O)CC[C@]2(C)[C@H]3C(=O)C=C4[C@@H]5C[C@@](C)(C(=O)O)CC[C@]5(C)CC[C@@]4(C)[C@]3(C)CC[C@@H]12,inactive,23.7 µM (active) and inactive,inactive,inactive,23.7 µM (active) and 67.8 µM (active),inactive,inactive,inactive,inactive,inactive,inactive,inactive,inactive,inactive,inactive,inactive,23.9 µM (active) and 21.3 µM (active) and 43.2 µM (active),,
C#CC1(O)CC[C@H]2[C@@H]3CCC4=CCCC[C@@H]4[C@H]3CC[C@@]21C (stereo not given in full),inactive,inactive and 68.6 µM (active),inactive,inactive,9.02 µM (active) and 17.2 µM (active),inactive,inactive,,inactive,inactive,inactive,inactive,inactive,inactive,inactive,inactive,,inactive,inactive
Clc1sc(Cl)c(Cl)c1Cl,inactive,inactive,inactive,inactive,,inactive,inactive,inactive,inactive,inactive,inactive,inactive,inactive,inactive,inactive,inactive,,inactive,
COc1ccc(-c2coc3cc(O)ccc3c2=O)cc1,1.72 µM (active),inactive,inactive,inactive,10.9 µM (active),inactive,inactive,,inactive,inactive,inactive,inactive,inactive,inactive,inactive,,,inactive,inactive
C=C(C)C(=O)OCCCCCCCCCC,inactive,inactive,inactive,inactive,,,inactive,inactive,inactive,inactive,inactive,inactive,inactive,inactive,inactive,inactive,,inactive,inactive
O=C1OC2(c3ccc(O)cc3Oc3cc(O)ccc32)c2ccc(N=C=S)cc21,inactive,inactive,inactive,inactive,,inactive,39.8 µM (active),inactive,inactive,39.8 µM [fluorescent] (active),inactive,39.8 µM [fluorescent] (active),inactive,inactive,35.5 µM [fluorescent] (active),inactive,inactive,inactive,inactive
Cc1cc(C)c(/C=C2\C(=O)Nc3ccccc32)[nH]1,inactive,2.66 µM (active),inactive,inactive,10.6 µM (active),inactive,inactive,inactive,inactive,inactive,inactive,inactive,inactive,inactive,,inactive,,inactive,
O=C(Nc1ccc2c(O)c(N=Nc3ccc(N=Nc4ccc(S(=O)(=O)O)cc4)cc3)c(S(=O)(=O)O)cc2c1)c1ccccc1,inactive,inactive,48.6 µM (active),inactive,,,inactive,inactive,inactive,inactive,inactive,inactive,inactive,inactive,inactive,inactive,,inactive,
COc1ccc2cc1Oc1ccc(cc1)C[C@H]1c3c(cc4c(c3Oc3cc5c(cc3OC)CCN(C)[C@@H]5C2)OCO4)CCN1C,inactive,inactive,29.8 µM (active),inactive,,inactive,inactive,inactive,inactive,inactive,inactive,inactive,inactive,inactive,inactive,inactive,inactive,inactive,inactive
CCN(CC)C(=O)c1cc(S(=O)(=O)Cc2ccccc2)c(N2CCC(c3ccccc3)CC2)cc1N(CC)CCN(C)C,inactive,29.8 µM (active),29.8 µM (active),,,inactive,inactive,,inactive,inactive,inactive,inactive,inactive,inactive,inactive,inactive,21.3 µM (active) and inactive,inactive,inactive
CCCCCC/C=C\CCCCCCCC(=O)O,inactive,inactive,inactive,inactive,,inactive,inactive,,inactive,inactive,inactive,inactive,inactive,inactive,inactive,inactive,,inactive,
CC[N+](CC)(CC)CCOc1ccc(/C=C/c2ccccc2)cc1,inactive,inactive,inactive,inactive,inactive,inactive,inactive,inactive,inactive,inactive,inactive,inactive,inactive,inactive,inactive,,inactive,,inactive
Cc1c(F)c(N2CCNC(C)C2)cc2c1c(=O)c(C(=O)O)cn2C1CC1 (stereo not given),inactive,inactive,inactive,inactive,,,inactive,,inactive,inactive,inactive,inactive,inactive,inactive,inactive,inactive,inactive,,inactive
C=CC(=O)OCCOC(=O)C=C,21.7 µM (active),inactive,61.1 µM (active),inactive,,inactive,inactive,inactive,inactive,inactive,inactive,inactive,inactive,inactive,inactive,inactive,,inactive,inactive
CC[N+](CC)(CC)CCOC(=O)C(C1CCCC1)C1CCCC1,inactive,inactive,inactive,inactive,inactive,inactive,inactive,inactive,inactive,inactive,inactive,inactive,inactive,inactive,inactive,inactive,,,
